Sampled rows, rich in hits. Any-hit rate of the full collection: about 13%.
USP10 block = inhibitors of human USP10 deubiquitinase; 47,000 compounds, 1.1% hits; purified USP10, Ub-rhodamine fluorescence, 60 min; Ubiquitin carboxyl-terminal hydrolase 10 (Homo sapiens), Q14694; inhibition, % at 20 µM
USP8 inh = inhibitors of human USP8 deubiquitinase. Ubiquitin carboxyl-terminal hydrolase 8 (Homo sapiens), P40818. purified USP8, Ub-rhodamine cleavage fluorescence, 30 min. inhibition, % at 20 µM. 47,000 compounds, 4.2% hits. AID 1645853, 2021
USP17 block = inhibitors of human USP17 deubiquitinase; Ubiquitin carboxyl-terminal hydrolase 17-like protein 5 (Homo sapiens), A8MUK1; purified USP17, Ub-rhodamine cleavage fluorescence, 3 h; inhibition, % at 50 µM; 47,000 compounds, 6.5% hits
USP30 inh = inhibitors of human USP30 deubiquitinase. Ubiquitin carboxyl-terminal hydrolase 30 (Homo sapiens), Q70CQ3. purified USP30, Ub-rhodamine cleavage fluorescence. inhibition, % at 25 µM. 47,000 compounds, 5.3% hits. AID 1645860, 2021
USP28 block = inhibitors of human USP28 deubiquitinase; 47,000 compounds, 3% hits; purified USP28, Ub-rhodamine cleavage fluorescence, 30 min; AID 1645857, 2021; inhibition, % at 25 µM; Ubiquitin carboxyl-terminal hydrolase 28 (Homo sapiens), Q96RU2
Active calls of the source: *; / = no result given. Cut-off read from the data, not from the text of the source: active = inhibition above about 30%; inactive = the rest.

SMILES	USP10 block	USP8 inh	USP17 block	USP30 inh	USP28 block
COc1cccc(-c2cc(CNC(=O)COc3ccc(F)cc3)no2)c1	5	4	3	35*	12
CC(=O)c1cccc(NC(=O)COc2ncnc3sccc23)c1	-4	39*	-41	-179	-32
CCn1cc(S(=O)(=O)NCc2ccccc2)c2cccnc21	7	35*	41*	-26	22
Cc1cc(C)c(NC(=O)Cn2c(SCc3cccc(F)c3)nc3cccnc32)c(C)c1	12	57*	64*	73*	40*
COc1ccc(/C=C/C(=O)Nc2cccc(S(=O)(=O)Nc3ccccc3Cl)c2)c(OC)c1	62*	66*	7	69*	52*
C=C1CCC[C@]2(C)C[C@H]3OC(=O)C(CNCCc4ccc(OC)c(OC)c4)[C@H]3CC12 (stereo partly specified)	-2	-42	-11	46*	7
Cc1ccc(C)c(NS(=O)(=O)c2cc(-c3cnc(C4CC4)o3)ccc2C)c1	12	0	52*	-2	-4
O=C(Cc1ccc(Cl)cc1)N1CCN(c2ncnc3c2nnn3Cc2ccccc2)CC1	10	3	7	35*	12
N#Cc1ccc(NC(=O)c2ccc(S(=O)(=O)N3CCCCC3)cc2)cc1	13	20	17	54*	26
O=C(Cn1c(=O)n(CCCC(=O)NC2CCN(Cc3ccccc3)CC2)c(=O)c2ccccc21)Nc1cccc(Cl)c1	-9	-6	27	-36	-11
CC(=O)c1cccc(NC(=O)C2(n3cnnn3)CCCCC2)c1	1	0	0	5	-8
Cc1cccc(NC(=O)Cn2cc(-c3nc(C4CC4)no3)ccc2=O)c1	4	13	6	-11	1
Brc1ccc(C2(c3nnc(-c4ccc5c(c4)OCCO5)o3)CCOCC2)cc1	5	12	5	0	13
CSc1cccc(NC(=O)COc2cccc3ccccc23)c1	26	43*	41*	78*	35*
Cc1nccc(-c2sc(C3CCN(C(=O)CN4CCCC4=O)CC3)nc2C)n1	1	-1	0	0	-8
CN(C)c1ccc(C(=O)NCC(O)c2ccc(F)c(F)c2)cc1 (stereo unspecified)	5	15	6	11	8
Cc1nc2ccc(NC(=O)c3cccc(C(F)(F)F)c3)cc2nc1C	0	-134	-16	-64	-11
Cn1c(=O)c2c(nc(NCC(O)c3ccccc3)n2Cc2c(F)cccc2Cl)n(C)c1=O (stereo unspecified)	5	4	2	-2	6
Cc1ccc(NC(=O)c2cc(=O)c3ccccc3o2)cc1S(=O)(=O)N1CCOCC1	10	-13	7	35*	21
CC(=O)c1ccc(NC(=O)c2ccc(N3CCCCS3(=O)=O)cc2Cl)cc1	10	31*	52*	4	25
CCn1cc2c(n1)c(=O)n(Cc1ccccc1)c(=O)n2CC(=O)Nc1ccc(C(C)C)cc1	23	71*	40*	29	1
O=c1cc(-c2ccc(O)c(O)c2)oc2cc(O[C@@H]3O[C@H](CO)[C@@H](O)[C@H](O)[C@H]3O)cc(O)c12	52*	27	84*	91*	90*
c1ccc(-c2cc3nc(NCCc4ccncc4)ccn3n2)cc1	-7	-25	0	2	-2
Cc1cc(-c2nccn2C)nc(C2CCCN2c2ccnc(C)n2)n1 (stereo unspecified)	0	8	3	9	-1
Cc1sc2nc(SCC(=O)Nc3ccccc3O)n(Cc3ccco3)c(=O)c2c1C	21	54*	13	15	12
SMILES	USP10 block	USP8 inh	USP17 block	USP30 inh	USP28 block
CC1OC2CC(O)C1(O)C1=C2C(=O)c2c(O)c3c(c(O)c2C1=O)[C@H](C)O[C@H]1CC(=O)O[C@@H]31 (stereo partly specified)	-10	-71	56*	-81	11
COC(=O)CSc1nnc(-c2ccccc2O)n1Cc1ccccc1	2	37*	-12	20	10
COc1ccc([C@H]2C[C@@H](O)[C@@H](O)[C@@H]2NC(=O)c2cc(C)on2)cc1	2	-5	9	35*	1
COc1ccc(NC(=O)Cn2cc(C(=O)c3ccccc3)c(=O)c3cc4c(cc32)OCCO4)cc1	11	10	-20	-33	-23
O=C(NCc1cccc(Cl)c1)c1sc2ncccc2c1-n1cccc1	0	-52	16	-57	31*
Cc1ccc(S(=O)(=O)N2CCN(CC(=O)Nc3ccc4[nH]c(=O)[nH]c4c3)CC2)cc1	0	-24	-5	11	4
CN1c2ccccc2C(=O)NC12CCN(C(=O)NCc1cccc(F)c1)CC2	-2	-5	-8	-6	-6
CC(=O)c1sc(NC(=O)c2ccccc2-c2ccc(C(F)(F)F)cc2)nc1C	1	-8	64*	38*	17
Cc1ccc(CNC(=O)[C@H](C)NC(=O)[C@@H]2Cc3c([nH]c4ccccc34)C3c4ccccc4C(=O)N32)cc1 (stereo partly specified)	-12	-2	-28	-89	1
O=C(Cn1cc(C(=O)c2ccc(Cl)cc2)c(=O)c2cc(F)ccc21)Nc1ccc(F)c(F)c1	-5	0	-2	-86	-39
COc1ccc(Cn2nnc(-c3cccc(F)c3)n2)cc1F	7	-33	5	2	49*
Cc1cc(C)c(NC(=O)CSc2nnc(-c3cc(C)[nH]n3)n2N)c(C)c1	-3	5	3	-19	3
CCn1c(SCC(=O)N2CCc3ccccc32)nnc1-c1ccc(C)c(Cl)c1	-3	-2	33*	21	8
Cc1ccc(-c2nc3nc(C)c(Cc4ccccc4)c(=O)n3[nH]2)cc1	5	2	28	15	5
CC(C)Cc1nc2sc3c(SCC(=O)NC4(c5ccccc5)CCCC4)ncnc3c2c2c1CCC2	14	-33	42*	26	20
COc1ccc(CC(=O)Nc2cccc(-c3cn4cccnc4n3)c2)cc1	-6	-4	31*	-286	15
COc1ccccc1C1OCCn2c(-c3ccccc3)c3c(=O)n(C)c(=O)n(C)c3c21 (stereo unspecified)	-1	0	5	3	-1
O=C(Nc1ccncc1)c1ncoc1-c1cccc(Cl)c1	1	6	7	66*	2
O=C(Nc1ccc(Cl)cc1)C1CCCN(c2cnccn2)C1 (stereo unspecified)	0	6	33*	27	9
N#Cc1ccc(NC(=O)c2cccc(OCc3ccccc3)c2)cc1	2	0	3	-1	22
COC(=O)C1=CO[C@@H](C)[C@H]2C[n+]3ccc4c([nH]c5ccccc54)c3C[C@H]12	-8	-50	-21	-77	-13
Cc1cccc(/C=C/c2nc3ccc([N+](=O)[O-])cc3s2)c1	4	87*	43*	-59	-10
CN(C)c1ccc(C(=O)Nc2ccc(S(=O)(=O)N3CCCC3)cc2)cc1	0	-1	-8	-28	42*
CC(=O)C1C(=O)C=C(c2ccccc2)CC1c1ccccc1 (stereo unspecified)	4	11	32*	3	5

High-throughput results deposited in PubChem by Buhrlage Lab, Dana-Farber Cancer Institute and Novartis Institutes for BioMedical Research (Cambridge, Mass).
